USP30 block: human USP30 deubiquitinase inhibition; actives 5.3% (n = 47,000); purified USP30, Ub-rhodamine cleavage fluorescence; Q70CQ3; inhibition, % at 25 µM; AID 1645860
USP17 inh: human USP17-like deubiquitinase inhibition; A8MUK1; purified USP17, Ub-rhodamine cleavage fluorescence, 3 h; inhibition, % at 50 µM; actives 6.5% (n = 47,000); AID 1645855
* marks the source's active call; other numbers are inactive results. Rows were chosen to be rich in hits. Some 9.6% of all compounds tested hit in one or more screens of this group. Rule as the data show it: active = inhibition above about 30%; inactive = the rest.

`Cc1cccc(NC(=O)Cn2cc(C(=O)N3CCOCC3)c(=O)c3ccc(C)nc32)c1` gave USP30 block -79.4 and USP17 inh -2.8.
CNc1cc(C)nc(C2COCCN2C(=O)c2scnc2C)n1 (stereo not drawn) was read as USP30 block -0.1 and USP17 inh -4.4.
For O=S1(=O)N[C@H]2CCN(Cc3ccccc3F)CC[C@@H]2Oc2ccccc21 the results were USP30 block -26.8 and USP17 inh -12.9.
For Cc1ccc(Cn2nnc(C(=O)N3CCCC3)c2-n2cccc2)cc1 the results were USP30 block -30.9 and USP17 inh 9.2.
For COc1cccc(-n2ccn3cc(-c4ccccc4)nc3c2=O)c1 the results were USP30 block -59.0 and USP17 inh 33.4*.
Screening Cc1sc(NC(=O)CNc2ccccc2)nc1-c1ccc2c(c1)CCN2C(=O)C(C)C returned USP30 block -13.3 and USP17 inh 50.8*.
For CCN(CC)C(=O)Cn1cc(S(=O)(=O)Cc2ccccc2Cl)c2ccccc21 the results were USP30 block 18.3 and USP17 inh 37.7*.
For CC1CCN(C(=O)CSc2nc(N)c3c4c(sc3n2)CN(C)CC4)CC1 the results were USP30 block -233.7 and USP17 inh -37.0.
Screening O=C(Nc1sc2c(c1C(=O)NCc1cccnc1)CCCC2)c1csnn1 returned USP30 block 10.6 and USP17 inh 48.8*.
Screening Cc1ccc2c(c1)c(N1CCCC1=O)c(C(=O)NCCC1=CCCCC1)n2C returned USP30 block 0.5 and USP17 inh -1.1.
`COC(=O)c1ccc2c(=O)n(CCCCCC(=O)NCc3cccc(Cl)c3)c(=O)[nH]c2c1` gave USP30 block 61.8* and USP17 inh 31.0*.
For O=C(Cc1ccccc1)N1CC[C@@H]2CN(Cc3ccncc3)S(=O)(=O)[C@@H]2CC1 the results were USP30 block -0.1 and USP17 inh -9.5.
COc1ccc(C(=O)Nc2cnc(N3CCCCC3)nc2)cc1 was read as USP30 block -30.5 and USP17 inh -12.6.
O=S(=O)(c1cccc(Cl)c1)N1CCN(c2cnn3cnnc3c2)CC1 was read as USP30 block 9.1 and USP17 inh 43.3*.
Screening Cc1noc(-c2ccc(=O)n(CCOc3ccccc3)c2)n1 returned USP30 block 13.4 and USP17 inh 1.4.
For CCCNC(=O)c1cn(-c2cc(-c3nc(C)no3)ccn2)cn1 the results were USP30 block 18.6 and USP17 inh 7.9.
CC(C)(C)c1cc2n(n1)CCN(C(=O)c1ccncc1)C2 was read as USP30 block 14.7 and USP17 inh 18.9.
`Cc1ccc(S(=O)(=O)N2CCC(CC(=O)NCCN3CCCCC3C)CC2)cc1` (stereo not drawn) gave USP30 block inactive and USP17 inh -128.5.
For CN(Cc1cc(=O)n2ccsc2n1)c1ccccc1 the results were USP30 block -70.7 and USP17 inh 0.7.
O=C1c2ccccc2C2c3[nH]c4ccccc4c3C(c3ccc4c(c3)OCO4)CN12 (stereo not drawn) was read as USP30 block -24.9 and USP17 inh 32.8*.
Screening CN(C)C(=O)C1Cn2ccnc2C2(CCN(C(=O)C3CCC3)CC2)O1 (stereo not drawn) returned USP30 block -6.7 and USP17 inh -13.9.
For Nc1ncnc(SCc2ccc(Cl)cc2)n1 the results were USP30 block 22.9 and USP17 inh 54.0*.
O=C(Nc1ccc(N2CCCCC2)cc1)C1CCN(S(=O)(=O)c2ccc3c(c2)OCCCO3)CC1 was read as USP30 block -43.5 and USP17 inh 5.1.
`O=C(CSc1nnc2n1CCN2c1ccccc1)Nc1ccc(OC(F)(F)F)cc1` gave USP30 block 29.4 and USP17 inh 24.1.
`COc1cc(C(=O)OC2CCOC2=O)ccc1OCc1ccccc1` (stereo not drawn) gave USP30 block 1.0 and USP17 inh -1.1.
For COc1ccc(Cn2nnc(C(=O)N3CCCCC3)c2-n2cccc2)cc1 the results were USP30 block -60.8 and USP17 inh 30.3*.
`COc1cccc(-n2ccc(=O)c(-c3nc(-c4ccccc4Cl)no3)n2)c1` gave USP30 block 65.9*.
For CC(=O)Nc1ccc(S(=O)(=O)N(Cc2cc3ccc(C)cc3[nH]c2=O)CC2CCCO2)cc1 (stereo not drawn) the results were USP30 block -23.7 and USP17 inh 0.9.
COc1ccc(S(=O)(=O)N2CCCCCC2)cc1C(=O)Nc1ccc2[nH]c(=O)[nH]c2c1 was read as USP30 block 49.8* and USP17 inh 30.2*.
For CC1(C)Cc2nc(-c3ccccc3)nc(SCC(N)=O)c2CO1 the results were USP30 block 13.9 and USP17 inh 11.4.
CC1=C(C(=O)NCc2ccccc2)C(c2cccc(OCc3ccccc3)c2)n2ncnc2N1 (stereo not drawn) was read as USP30 block -8.9 and USP17 inh 0.0.
